# ERa SRC1 inh: ER-alpha (human) coactivator binding inhibition. P03372. TR-FRET ER-alpha LBD / SRC-1 peptide, estradiol-bound. 86,000 compounds, 1.7% hits. inhibition, % at 25.6 µM; in the data active = inhibition above about 50%;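 note: 0% = receptor plus peptide control and 100% = peptide only without receptor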
# ERa coact pot: enhances coactivator binding to human estrogen receptor alpha; TR-FRET ERalpha-LBD/SRC-Cy5 coactivator binding, 2 h; 100 = basal binding, no effect; coactivator binding (% of control), % at 25.6 µM; 86,000 compounds, 1.3% hits; AID 639; in the data active = activity above about 200%;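 note: binding measured in presence of low estradiol as agonist stimulus; 0% = peptide alone without receptor and 100% = receptor with peptide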
# FAK inh: inhibitors of human focal adhesion kinase; Q05397; inhibition, %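 (tested at 7 µM)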; 97,000 compounds, 0.84% hits; biochemical FAK kinase activity assay;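 note: 0% = DMSO and 100% = reference compound high control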
# Smad3 inh: Smad3 (human) transcription factor binding inhibition | TR-FRET Smad3/Dy647-FoxH1 peptide binding, europium anti-His | inhibition, % at 25 µM | 88,000 compounds, 0.29% hits;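 active = compounds that reduce the energy-transfer binding signal between the protein and its labelled peptide by more than half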;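 note: 0% = Smad3 plus labelled peptide maximal FRET and 100% = peptide-only background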
# Target sequence (P84022 whole entry, looked up): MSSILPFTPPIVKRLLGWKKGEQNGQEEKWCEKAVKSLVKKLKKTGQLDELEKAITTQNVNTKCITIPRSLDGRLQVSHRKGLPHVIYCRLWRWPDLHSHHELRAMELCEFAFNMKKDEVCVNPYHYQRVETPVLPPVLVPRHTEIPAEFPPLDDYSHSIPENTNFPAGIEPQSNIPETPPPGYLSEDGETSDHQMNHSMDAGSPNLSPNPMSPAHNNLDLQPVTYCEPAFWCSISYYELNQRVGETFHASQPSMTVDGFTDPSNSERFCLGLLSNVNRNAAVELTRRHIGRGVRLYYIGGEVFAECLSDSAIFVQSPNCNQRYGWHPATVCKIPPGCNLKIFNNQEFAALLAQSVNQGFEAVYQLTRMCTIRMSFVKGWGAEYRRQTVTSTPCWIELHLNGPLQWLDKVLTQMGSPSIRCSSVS
# Candida biofilm: kills Candida albicans biofilms | AID 834 | 85,000 compounds, 0.14% hits | inhibition, % at 6 µM | C. albicans biofilm + clotrimazole, Alamar Blue;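 active = inhibition above 20%; inactive = inhibition below 20%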;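 note: preformed 24 hr biofilms exposed to compound for 48 hr; 0% = biofilm without compound and 100% = blank killed by clotrimazole plus chlorhexidine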
# ERb SRC1 inh: ER-beta (human) coactivator binding inhibition | Q92731 | TR-FRET ER-beta LBD / SRC1-Cy5 peptide binding; receptor agonist-loaded with 1 µM estradiol | inhibition, % at 25.6 µM | 86,000 compounds, 1.3% hits | AID 633;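 active = compounds whose percent inhibition of the receptor-coactivator binding signal exceeds about 50% in the single-dose screen, limit read from the data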;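 note: 0% = receptor plus peptide wells without compound and 100% = peptide-only wells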
# FAK inh confirm: FAK (human) inhibition confirmed | inhibition, % at 7 µM | 750 compounds, 28% hits | shares compounds with FAK inh | FAK kinase biochemical inhibition assay | AID 794
# An asterisk follows results filed as active; . = not tested or not shown; [ ] = another dose, or the depositor's remark. Hits are enriched below; roughly 3.3% of the tested compounds scored in any of these assays. Cut-off read from the data, not from the text of the source, unless noted: active = inhibition above about 19%; inactive = the rest.
SMILES,ERa SRC1 inh,ERa coact pot,FAK inh,Smad3 inh,Candida biofilm,ERb SRC1 inh,others
CC12CCC(=O)C=C1CCC1C2CCC2(C)C(O)CCC12 (centres undefined),-1,122,.,-5,-2,6,
CO[C@H]1[C@H](O)[C@@H](O[C@@H]2[C@@H](Oc3cccc4c(O)c5c(=O)oc6ccc(C)c7c(=O)oc(c34)c5c67)O[C@@H](C)[C@H](O)[C@H]2O)O[C@@H](C)[C@@H]1O,.,.,.,-3,.,.,
CC(=O)O[C@H]1CC[C@H]2[C@H]3CCC4=C[C@@H](C5SCCS5)[C@H](OC(C)=O)C[C@]4(C)[C@@H]3CC[C@]12C,.,.,.,98*,.,.,
COc1ccc2[nH]c(C)c(CCN3CCC(=O)C(C)C3C)c2c1 (centres undefined),41,83,-1,0,-7,64*[fluorescence artefact?],
CC(C)[C@]1(O)[C@@H](OC(=O)c2ccc[nH]2)[C@@]2(O)[C@@]3(C)C[C@]4(O)O[C@@]5([C@H](O)[C@@H](C)CC[C@@]35O)[C@@]2(O)[C@@]41C,.,.,.,0,.,.,
CC(=O)OC1=CC2=CC[C@H]3[C@@H]4CCC(=O)[C@@]4(C)CC(=O)[C@]3(S)[C@]2(C)CC1,.,.,.,35,.,.,
Nc1nc(SC2CCC([N+](=O)[O-])C3NONC23)c2[nH]cnc2n1 (centres undefined),.,.,.,24,.,.,
CCOc1ccc2[nH]c(=O)c(CN(CCO)C3(c4nnnn4C4CCCCC4)CCCCC3)cc2c1,12,239*,-2,-2,11,-1,
CN1CCN(c2ccc(C=O)cc2)CC1,2,97,1,-6,-2,5,
CCCOC(=O)[C@H]1[C@@H](C(=O)O)[C@H]2CC[C@@H]1O2,.,.,.,-4,.,.,
CCCCC[CH2][Hg][n+]1c[nH]c2nc(N)[nH]c(=S)c21,.,.,.,8,.,.,
C[C@]12CCC(=O)C=C1CCC1C2CC[C@@]2(C)C1CC[C@@]2(O)CC#N (some centres undefined),1,97,.,2,5,54*,
C[N+]1([O-])[C@@H]2CC(OC(=O)[C@@H](CO)c3ccccc3)C[C@H]1[C@H]1O[C@H]12 (some centres undefined),.,.,.,22,.,.,
COc1cc2c3cc1Oc1c(O)c(OC)cc4c1[C@@H](Cc1ccc(cc1)Oc1cc(ccc1O)C[C@@H]3N(C)CC2)N(C)CC4,.,.,.,59*,.,.,
C[C@@]12CN(CC[N+](C)(C)C)C[C@]1(C)[C@H]1CC[C@@H]2O1,.,.,.,28,.,.,
O=S(=O)(Nc1nccs1)c1ccc([As](=O)(O)O)cc1,.,.,.,102*,.,.,
CC[C@H]1CN2CCc3cc(OC)c(OC)cc3[C@@H]2C[C@@H]1C[C@H]1NCCc2c1[nH]c1ccc(O)cc21,.,.,.,4,.,.,
C[C@]12CC[C@H](O)C[C@@H]1CC[C@H]1[C@H]2CC[C@]2(C)[C@@H]1CC[C@H]2C(=O)C[C@H](O)C(F)(F)F,.,.,.,0,.,.,
CC12CN3CC(C)(CN(C1)P3(=O)Oc1ccccc1)C2=O (centres undefined),2,115,50*,7,1,-12,FAK inh confirm=2
C[C@@H]1[C@H]2C=C[C@@H]1[C@H](c1c3ccc(=O)c(O)c-3oc3c(O)c(O)ccc13)[C@@H]2C(=O)O,.,.,.,102*,.,.,
C[n+]1c(/C=C/c2ccc(O)c3ncccc23)[se]c2ccccc21,.,.,.,50,.,.,
O=C(O)C[C@@H]1NCc2cc3ccccc3nc21,.,.,.,51*,.,.,
CCC(C)NC(=O)c1c(N)n(CCCOC)c2nc3ccccc3nc12 (centres undefined),4,85,37*,52*,9,4,FAK inh confirm=2
CC1=NN(c2ccccc2)C(=O)[C@H]1N=Nc1ccc([As](=O)(O)O)c(O)c1,.,.,.,2,.,.,
CCN(CC)P(=O)(NC(=O)C(Cl)(Cl)Cl)N(CC)CC.[Cl-].[Cl-].[Cl-].[Nd+3],69*[fluorescence artefact?],95,4,67*[fluorescence artefact?],4,50*[fluorescence artefact?],
SMILES,ERa SRC1 inh,ERa coact pot,FAK inh,Smad3 inh,Candida biofilm,ERb SRC1 inh,others
Cn1c(=O)c2[nH]cnc2n(C)c1=O.[CH2-][C@H](Cc1cccc2cc(C(=O)O)c(=O)oc12)OC.[Hg].[OH-],.,.,.,68*,.,.,
N#CS.N=C=S.N=C=S.[Cu].[NH2-].[NH2-].[NH2-].[NH2-].c1ccc2ncccc2c1,.,.,.,63*,.,.,
COCCCn1c(N)c(C(=O)OC(C)COC)c2nc3ccccc3nc21 (centres undefined),-4,114,.,1,-2,8,
O=C1Nc2ccccc2/C1=C/c1cnc[nH]1,.,.,75*,.,.,.,FAK inh confirm=47*
C[C@]12Cc3cnc(-c4ccccc4)nc3C[C@@H]1CC[C@H]1[C@H]2CC[C@@]2(C)[C@H]1CC[C@]2(C)O,.,.,.,-2,.,.,
O=P1(NC2CCCC2)COc2ccccc2OC1,4,109,0,4,7,4,
NNc1c(C(N)=O)c2c(N)ncnc2n1[C@H]1O[C@H](CO)[C@@H](O)[C@@H]1O,.,.,.,9,.,.,
COC(=O)C[C@]1(C(=O)OC)CN(C#N)N(c2ccc(Cl)cc2)C12c1ccccc1-c1ccccc12,-6,98,2,72*[fluorescence artefact?],7,1,
CN1CCN(c2ccc(N)cc2)CC1,84*[fluorescence artefact?],14,67*,11,7,91*[fluorescence artefact?],FAK inh confirm=74*
C[C@@]12CC[C@@H]3[C@H](CCC4=CC(=O)CC[C@H]43)[C@H]1CC[C@H]2OC1(O)C(=O)c2ccccc2C1=O,.,.,.,54*,.,.,
Cc1c([C@@H](C)[C@H]2NC[C@H](C)C[C@@H]2O)ccc2c1C[C@@H]1[C@@H]2CC=C2C[C@@H](O)CC[C@@]21C,.,.,.,1,.,.,
O=P1(NCc2ccco2)COc2ccccc2OC1,-1,211*[fluorescence artefact?],6,9,6,2,
Cn1cccc1CN1CCN(C(=O)COc2ccccc2)CC1,0,101,7,-10,1,93*[fluorescence artefact?],
CC1=C2C(=O)[C@H]3[C@@H](CC=C4C[C@@H](O)CC[C@@]43C)[C@@H]2CC[C@@]12O[C@@H]1C[C@H](C)CN[C@H]1[C@@H]2C,.,.,.,7,.,.,
CC1CCC(NCC(O)c2ccccc2)CC1 (centres undefined),1,294*[fluorescence artefact?],-2,-3,-2,-4,

# Bioassay records as filed in PubChem.
